About 83,000 compounds went through this panel and 20% of them were active in at least one assay; those are over-represented in the sample as a whole.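 How to read the values: 0–100, growth inhibition (40 = 60% inhibited); 0, no net growth; -100 to 0, cell death (-40 = 40% of starting cells died; -100 = all dead).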 A number with no mark means an inactive call. Calls of active or inactive are those of the source.
test system: A498 renal; assay: NCI-60 one-dose screen, 48 h (100 = growth as untreated, 0 = no growth, -100 = all killed); conditions: 10 µM unless noted
Procedure: Growth inhibition of the A498 human tumor cell line is measured as a screen for anti-cancer activity. Cells are grown in 96 well plates and exposed to the test compound for 48 hours. Compounds are tested at a single concentration, which is 10^-5 M for most compounds. The reported endpoint is percent growth (GI% or GIPRCNT), where numbers from 0 - 100% represent growth inhibition, and numbers from -100% - 0 represent cell death. For example, a value of 40 represents 60% growth inhibition. A value of 0 means no net growth occurred over the course of the experiment. A value of -40 indicates 40% of cells at the beginning of the experiment died by the end of the experiment. A value of -100 means all cells are dead at the end of the experiment.
NCI-60 Human Tumor Cell Lines Screen was performed using the standard one-dose NCI protocol, which is described in more detail at https://dtp.cancer.gov/discovery_development/nci-60/default.htm.
Compounds with GIPRCNT values below 10 were considered active. Activity score was based on GIPRCNT using the following formula: […]
Score is 0 for GIPRCNT values of 100 or above, 50 for GIPRCNT values of 0, and 100 for GIPRCNT values of -100.

Question: Which growth does the source give for COc1ccc(C(=O)/C=C/c2c(OC)cc(OC)cc2OC)c(OC)c1 here?
Answer: 13.8%

Question: Which growth does the source give for COc1ccc(C(O)c2cc3c(N)c(C(=O)Nc4ccc(Br)cc4)sc3nc2C)cc1 (stereo not given) here?
Answer: -1.93% (active)

Question: For O=C(NCCc1ccccn1)OCc1nc2nc(Cl)nc(N3CCOCC3)c2[nH]1, which growth is on record?
Answer: -9.02% (active)

Question: How did the growth turn out when COc1ccccc1N1CCN(C(=O)c2ccc3nc(NC(=O)c4ccc(NCCc5ccccc5)c([N+](=O)[O-])c4)sc3c2)CC1 was run?
Answer: 79.6%

Question: Which growth does the source give for CC1=CC2(C)/C=C(C)/C=C\CC(O)/C=C3/C=CC(=C4C(=O)OC2(CC1C)C4=O)OC3 (stereo not given) here?
Answer: 55.3%

Question: Which growth does the source give for Clc1cc(Cl)cc(N2N=C(c3cccc(Nc4ccncc4)c3)CC2c2ccccc2)c1 (stereo not given) here?
Answer: 103%

Question: Which growth does the source give for O=C(CN1CCOCC1)Nc1ccc2ncnc(Nc3ccc(OCc4cccc(F)c4)c(Cl)c3)c2c1 here?
Answer: 28%

Question: How did the growth turn out when COc1cc(-c2cc(=O)oc3cc(O)ccc23)cc(OC)c1OC was run?
Answer: 101%

Question: For COc1cccc2cc(-c3cc4ccccc4[nH]3)/c(=N/C(=S)Nc3ccc(C)cc3)oc12, which growth is on record?
Answer: 63%

Question: How did the growth turn out when Cn1c(=O)c2[nH]c(CCCc3nc4c([nH]3)c(=O)n(C)c(=O)n4C)nc2n(C)c1=O was run?
Answer: 142%

Question: Which growth does the source give for CC(=O)CCSc1ccc(OC(C)=O)cc1 here?
Answer: 95.8%

Question: O=C1Nc2c(ccc(Cl)c2Cl)/C1=C/c1ccccn1 was tested. Which growth did it give?
Answer: 110%

Question: With O=S(=O)(NCCNc1nccc(-c2c(-c3cccc(F)c3)nc3occn23)n1)c1cccc2ccccc12 as the compound, how does the growth read?
Answer: 37.7%

Question: With COc1ccc(CNC(=O)COc2ccc(/C=N/Nc3nc4ccccc4s3)cc2)cc1 as the compound, how does the growth read?
Answer: -19.5% (active)

Question: O=C1NC(=S)NC(=O)C1=Cc1cccc(C=C2C(=O)NC(=S)NC2=O)c1 was tested. Which growth did it give?
Answer: 93.1%

Question: With COc1ccc(-c2nc(N=Nc3c(O)[nH]c4ccccc34)nc(N3CCOCC3)c2C#N)cc1 as the compound, how does the growth read?
Answer: 67.4%

Question: How did the growth turn out when NC(=O)c1ncn(C2OC(CO)C(O)C2O)n1 (stereo not given) was run?
Answer: 89.1%

Question: Which growth does the source give for COc1ccccc1/C=N/NC1=NC2C(N1)N(C)C(=O)N2C (stereo not given) here?
Answer: 97.4%

Question: Which growth does the source give for CCN(CC)CCOC(COc1cc(C)cc(C)c1)COc1cc(C)cc(C)c1 here?
Answer: 28.4%

Question: For CCCCCCCCCCN=C(N)N=C(N)N, which growth is on record?
Answer: 54.9%

Question: CCCCCCCCN1C(=O)/C(=c2\sc3n(c2=O)C2C(NN=3)N(CC)C(=O)N2CC)c2ccccc21 (stereo not given) was tested. Which growth did it give?
Answer: 86.9%

Question: For Cc1ccc2nc3c(cc2c1)CSc1nnc(-c2ccc[nH]c2=S)n1N3, which growth is on record?
Answer: 101%

Question: COc1ccc2c(/C=C3/C(=O)NC(=S)NC3C)cc(=O)oc2c1 (stereo not given) was tested. Which growth did it give?
Answer: 91.5%

Question: CCCOc1nc(SCCC)nc2c1cnn2-c1ccccc1 was tested. Which growth did it give?
Answer: 134%

Question: COc1cc(C(=O)/C=C/c2c(C)n([O-])c3ccc(Cl)cc3[n+]2=O)cc(OC)c1OC was tested. Which growth did it give?
Answer: 100%

Question: With COc1ccc(-c2nc(N/N=C/c3cccc(O)c3)nc(N3CCOCC3)c2C#N)cc1 as the compound, how does the growth read?
Answer: 85.7%

Question: Which growth does the source give for COc1cc2ncnc(Nc3ccc(C(=O)/C=C/c4ccc(C(F)(F)F)cc4F)cc3)c2cc1OC here?
Answer: 97.4%

Question: With Fc1ccc(C2CC(c3cccc(Nc4ccncc4)c3)=NN2c2ccccc2)cc1 (stereo not given) as the compound, how does the growth read?
Answer: 85.2%

Question: How did the growth turn out when Clc1ccc(C2CC(c3cccc(Nc4ccncc4)c3)=NN2c2ccccc2)cc1 (stereo not given) was run?
Answer: 84%

Question: Which growth does the source give for COc1ccc(/C=C/C(=O)c2ccc(Nc3ncnc4ccccc34)cc2)cc1OC here?
Answer: 77.6%

Question: C=CCn1c(SCC(=O)Nc2ccc(C(=O)/C=C/c3cc(OC)c(OC)c(OC)c3)cc2)nnc1-c1cc(OC)c(OC)c(OC)c1 was tested. Which growth did it give?
Answer: 55.8%

Question: How did the growth turn out when Cc1ccc(-c2c(Br)c(OC(=O)CO[C@@H]3C[C@H](C)CC[C@H]3C(C)C)c(-c3ccc(C)cc3C)c(Br)c2OC(=O)CO[C@H]2C[C@@H](C)CC[C@@H]2C(C)C)c(C)c1 was run?
Answer: 96.1%

Question: With CN1C(=O)N(C)C2NC(N/N=C/c3ccccc3)=NC21 (stereo not given) as the compound, how does the growth read?
Answer: 95.4%

Question: With NC(=O)c1cccc(-c2ccccc2N2CCCCC2)c1 as the compound, how does the growth read?
Answer: 95.3%

Question: Which growth does the source give for COc1nccnn1 here?
Answer: 92.9%

Question: Clc1cc(Cl)cc(N2N=C(c3cccc(Nc4ccncc4)c3)CC2c2ccc3c(c2)OCO3)c1 (stereo not given) was tested. Which growth did it give?
Answer: 96.6%

Question: For COc1cc(NCCN(CC(C)C)C2CCCC2)c2ncccc2c1, which growth is on record?
Answer: 75%

Question: Which growth does the source give for CCN(CCNc1cc(OC)cc2cccnc12)CCc1ccccc1 here?
Answer: 92.2%

Question: How did the growth turn out when Cc1c2c(cc[n+]1Cc1ccccc1)c1ccc(OCc3ccccc3)cc1n2Cc1ccccc1 was run?
Answer: -34.5% (active)

Question: How did the growth turn out when CC(C)(C)OC(=O)N1C/C(=C\c2ccoc2)C(=O)/C(=C/c2ccoc2)C1 was run?
Answer: 74.1%

Source: PubChem BioAssay (NCI)
